The panel holds about 83,000 compounds, 20% with a hit somewhere; the sample as a whole holds those more often.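 Single-dose data. Exposure time 48 hours. Values below 10 considered active.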 The source made the active and inactive calls.
Legend:
Test in all cases: NCI-60 one-dose screen, 48 h (100 = growth as untreated, 0 = no growth, -100 = all killed)
Conditions in all cases: 10 µM unless noted
HCT-15 colon = system: HCT-15 colon
HT29 colon = system: HT29 colon
SNB-75 CNS = system: SNB-75 CNS
SNB-19 CNS = system: SNB-19 CNS
U251 CNS = system: U251 CNS
PC-3 prostate = system: PC-3 prostate
SK-MEL-5 melanoma = system: SK-MEL-5 melanoma
UACC-62 melanoma = system: UACC-62 melanoma
LOX IMVI melanoma = system: LOX IMVI melanoma
SK-MEL-28 melanoma = system: SK-MEL-28 melanoma
SK-MEL-2 melanoma = system: SK-MEL-2 melanoma
EKVX NSCLC = system: EKVX NSCLC
SN12C renal = system: SN12C renal
UO-31 renal = system: UO-31 renal
TK-10 renal = system: TK-10 renal
ACHN renal = system: ACHN renal
CAKI-1 renal = system: CAKI-1 renal
CCRF-CEM leukemia = system: CCRF-CEM leukemia
MOLT-4 leukemia = system: MOLT-4 leukemia
A498 renal = system: A498 renal

Measured: growth

COc1cc(CNC(=O)/C=C/C=C/c2ccc3c(c2)OCO3)ccc1OCc1cn(-c2ccc(Cl)c(Cl)c2)nn1
active: HCT-15 colon -49.9% | HT29 colon 5.61% | SNB-75 CNS -36.8% | U251 CNS -57.5% | PC-3 prostate -11% | SK-MEL-5 melanoma -41.1% | UACC-62 melanoma -46.7% | SK-MEL-28 melanoma 6.52% | SK-MEL-2 melanoma -37.3% | TK-10 renal -11.4% | ACHN renal -51% | CAKI-1 renal -17% | MOLT-4 leukemia -12.2%
inactive: SNB-19 CNS 20.5% | LOX IMVI melanoma 11.6% | EKVX NSCLC 13.1% | SN12C renal 34.1% | UO-31 renal 45.5% | CCRF-CEM leukemia 57.7%

CCOC(=O)C1=C(C)NC(SCc2nnc(-c3ccc(Cl)cc3)o2)=NC1c1ccc(Cl)cc1Cl (stereo not drawn)
inactive: HCT-15 colon 55.3% | HT29 colon 53.1% | SNB-75 CNS 84.1% | SNB-19 CNS 72.9% | U251 CNS 65.3% | PC-3 prostate 45.1% | SK-MEL-5 melanoma 80.3% | UACC-62 melanoma 51.6% | LOX IMVI melanoma 58.3% | SK-MEL-28 melanoma 101% | SK-MEL-2 melanoma 60.3% | EKVX NSCLC 77.2% | SN12C renal 65.4% | UO-31 renal 37.2% | TK-10 renal 79.4% | ACHN renal 57.7% | A498 renal 77.7% | CCRF-CEM leukemia 27.4% | MOLT-4 leukemia 11.3%

Cc1ccc(/C=C(\C#N)n2nnc3cc(Cl)c(Cl)cc32)cc1
inactive: HCT-15 colon 11.7% | HT29 colon 12.3% | SNB-19 CNS 17.7% | PC-3 prostate 12.8% | SK-MEL-5 melanoma 14% | UACC-62 melanoma 26.1% | SK-MEL-28 melanoma 41.3% | SK-MEL-2 melanoma 26% | EKVX NSCLC 36.5% | SN12C renal 19.5% | TK-10 renal 44.6% | ACHN renal 25.7% | CAKI-1 renal 22.2%
active: SNB-75 CNS -24.6% | U251 CNS 7.49% | LOX IMVI melanoma -13.4% | UO-31 renal 0.755% | CCRF-CEM leukemia 9.85% | MOLT-4 leukemia 9.51%

CCCCCOC(=O)c1cccc(NC(=O)CN(CC)CC)c1
inactive: HCT-15 colon 107% | HT29 colon 79.6% | SNB-75 CNS 103% | SNB-19 CNS 106% | U251 CNS 103% | PC-3 prostate 77.1% | SK-MEL-5 melanoma 105% | UACC-62 melanoma 103% | LOX IMVI melanoma 101% | SK-MEL-28 melanoma 108% | SK-MEL-2 melanoma 70.7% | EKVX NSCLC 100% | SN12C renal 106% | UO-31 renal 89.2% | TK-10 renal 82.9% | A498 renal 113% | CCRF-CEM leukemia 78.6% | MOLT-4 leukemia 87.5%

Cc1cc(-c2ccccc2)cc(SC#N)[n+]1[O-]
inactive: HCT-15 colon 24.7% | HT29 colon 50.6% | SNB-75 CNS 78.5% | SNB-19 CNS 41.2% | U251 CNS 24.1% | PC-3 prostate 38.7% | SK-MEL-5 melanoma 32.6% | UACC-62 melanoma 28.8% | LOX IMVI melanoma 29.7% | SK-MEL-28 melanoma 45.1% | SK-MEL-2 melanoma 49.1% | EKVX NSCLC 26.2% | SN12C renal 51.7% | UO-31 renal 40.4% | TK-10 renal 55.9% | A498 renal 67.7% | MOLT-4 leukemia 10.1%
active: CCRF-CEM leukemia 6.22%

O=C1c2ccccc2C(=O)c2cc(Cn3cc[n+](Cc4ccc5ccccc5c4)c3)ccc21
inactive: HCT-15 colon 98.1% | HT29 colon 73.1% | SNB-75 CNS 62.8% | SNB-19 CNS 79.5% | U251 CNS 85.8% | PC-3 prostate 38.8% | SK-MEL-5 melanoma 68.3% | UACC-62 melanoma 61.1% | LOX IMVI melanoma 94.9% | SK-MEL-28 melanoma 94.5% | SK-MEL-2 melanoma 89.1% | EKVX NSCLC 70.9% | SN12C renal 74.4% | UO-31 renal 82.5% | ACHN renal 108% | CAKI-1 renal 96.5% | A498 renal 98.3% | CCRF-CEM leukemia 71% | MOLT-4 leukemia 79.1%

COc1cc(-c2cccc([N+](=O)[O-])c2)c(-c2nc(-c3ccccc3)c(-c3ccccc3)n2C2CC2)cc1OC
inactive: HCT-15 colon 56% | HT29 colon 44.5% | SNB-75 CNS 67.7% | SNB-19 CNS 80.4% | U251 CNS 67.3% | PC-3 prostate 24% | SK-MEL-5 melanoma 52.5% | UACC-62 melanoma 53.5% | LOX IMVI melanoma 60.1% | SK-MEL-28 melanoma 87.2% | SK-MEL-2 melanoma 57.6% | EKVX NSCLC 57.2% | SN12C renal 75.1% | UO-31 renal 37.7% | A498 renal 77.6% | CCRF-CEM leukemia 48.1% | MOLT-4 leukemia 25.9%

Cc1cc(C)on1
inactive: HCT-15 colon 105% | HT29 colon 107% | SNB-75 CNS 101% | SNB-19 CNS 102% | U251 CNS 98.9% | PC-3 prostate 89.9% | SK-MEL-5 melanoma 99.6% | UACC-62 melanoma 110% | LOX IMVI melanoma 102% | SK-MEL-28 melanoma 101% | SK-MEL-2 melanoma 99.6% | EKVX NSCLC 99.2% | SN12C renal 99.6% | UO-31 renal 84.5% | ACHN renal 104% | CAKI-1 renal 98.4% | A498 renal 121% | CCRF-CEM leukemia 96% | MOLT-4 leukemia 92.3%
